This is a sample that favours compounds with a hit; in the whole collection about 3.8% have one here.
Jurkat NFkB inh: inhibitors of induced NF-kB luciferase reporter, primary screen, TCR NF-kB activation inhibitor project, cell-based, luminescence, uHTS | inhibition, % at 4 µM | actives 0.53% (n = 330,000) | Jurkat, PMA/ionomycin-induced NF-kB luciferase reporter; in the data active = inhibition above about 50%
697 NFkB inh: inhibitors of PMA/ionomycin-induced NF-kB reporter, 697 cells, primary screen, B-cell NF-kB inhibitor project, cell-based, luminescence, uHTS | 697 B-cell NF-kB luciferase reporter, 16 h | actives 0.33% (n = 330,000) | AID 435022, 2010 | inhibition, % at 4 µM; in the data active = inhibition above about 35%
Mdm2-MdmX inh: inhibitors of human Mdm2-MdmX association, primary screen, cell-based, luminescence, split luciferase, SaOS-2, uHTS. AID 485346, 2010. inhibition, % at 8 µM. actives 3% (n = 330,000). Protein Mdm4 (Homo sapiens) + E3 ubiquitin-protein ligase Mdm2 (Homo sapiens), …. SaOS-2 split-luciferase Mdm2/MdmX complementation;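 active = inhibition of at least 50% at 8 µM in the primary screen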
NTR1 ag: agonists of human NTR1, primary screen, imaging, U2OS cells, beta-arrestin-GFP, high content; Neurotensin receptor type 1 (Homo sapiens), P30989; actives 0.17% (n = 330,000); activation, % at 20 µM; NTR1-U2OS beta-arrestin-GFP spot imaging, agonist mode; AID 493036, 2011;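 active = activation at or above 40% of the spot to cytoplasm intensity ratio, with at least 20 cells analyzed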
Target sequence (P30989 whole entry, looked up): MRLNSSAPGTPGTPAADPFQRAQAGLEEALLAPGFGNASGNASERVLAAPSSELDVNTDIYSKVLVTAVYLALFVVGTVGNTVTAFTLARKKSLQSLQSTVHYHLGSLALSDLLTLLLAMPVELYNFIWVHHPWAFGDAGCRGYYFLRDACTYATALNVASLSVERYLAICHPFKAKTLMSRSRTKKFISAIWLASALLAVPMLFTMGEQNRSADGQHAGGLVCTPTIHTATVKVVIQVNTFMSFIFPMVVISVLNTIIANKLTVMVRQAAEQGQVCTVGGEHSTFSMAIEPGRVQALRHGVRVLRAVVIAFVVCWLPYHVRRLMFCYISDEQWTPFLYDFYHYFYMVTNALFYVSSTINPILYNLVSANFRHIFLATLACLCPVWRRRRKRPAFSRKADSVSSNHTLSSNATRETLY
A1 inh: caspase 3/7 activation in MEF A1-2A-BIM cells, primary screen, A1 inhibitor project, cell-based, luminescence, HTS | caspase activation, % (no concentration beside the values) | actives 0.066% (n = 330,000) | Caspase-Glo 3/7 luminescence, 3 h; percent of clofoctol response, vehicle zero;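 active = over half of replicate activation scores above 10%, or exactly half above 10 with the replicate mean above 10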
Beta apoptosis: inhibitors of cytokine-induced beta cell apoptosis, primary screen, luminescence; protection from apoptosis, % (test concentration not listed); AID 435005, 2010; actives 0.8% (n = 300,000); INS-1E cytokine-induced death, ATP luminescence, 48 h; percent of positive-control rescue, neutral wells zero;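 active = Every replicate reaches about 75%, or at least half do and their mean reaches it too, limit read from the data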;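 also: higher means more ATP so stronger rescue from cytokine killing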
Mdm2-MdmX conf: Mdm2-MdmX complex disruptors, retested hits, confirmation, luminescence, single concentration; shares compounds with Mdm2-MdmX inh; Mdm2-MdmX binding, luminescent assay; inhibition, % at 8 µM; actives 55% (n = 10,000); in the data active = inhibition above about 40%
Full FLuc ctr: full-length luciferase signal inhibition, confirmation, counter-screen for Mdm2/MdmX interaction inhibitor project, cell-based, single concentration, SaOS-2; shares compounds with Mdm2-MdmX inh; SaOS-2 full-length luciferase counterscreen, luminescence; inhibition, % at 8 µM; actives 77% (n = 6,200); AID 504607, 2011;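 active = mean inhibition at 8 µM reaching about 37%, which flags the compound as non-specific, limit read from the data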;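 also: p53-null SaOS-2 cells with luciferase driven by a doxycycline-inducible promoter; compound on cells about two nights before reading with doxycycline added after day one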
A number is an active result; . = inactive; / = no result shown.

SMILES	Jurkat NFkB inh	697 NFkB inh	Mdm2-MdmX inh	NTR1 ag	A1 inh	Beta apoptosis	Mdm2-MdmX conf	Full FLuc ctr
C=CCOc1ccc(/C=C2\SC(N)=NC2=O)cc1OC	.	.	.	.	.	/	/	/
O=C1OC(CC(=O)N(Cc2nnc(-c3ccccc3Cl)o2)C2CC2)c2ccccc21 (centres undefined)	.	.	.	.	.	.	/	/
COc1ccc(CN2CCC(C(=O)c3ccc(F)cc3)CC2)cc1	.	.	.	.	.	.	/	/
NS(=O)(=O)c1ccc(NC(=O)CSc2nnc3n2CCCCC3)cc1	.	.	.	.	.	.	/	/
CCOC(=O)/C=c1\s/c(=C\c2ccc(C)cc2)c(=O)n1CC(=O)NCc1ccco1	.	.	.	.	.	.	/	/
O=C(Cn1nc(C(=O)O)c2ccccc2c1=O)Nc1cccc(S(=O)(=O)N2CCCC2)c1	.	.	.	.	/	/	/	/
O=C(CCl)Nc1cn(-c2ccccc2)nc1-c1ccc(F)cc1	.	.	86.3	.	.	.	44.5	.
COc1ccc2[nH]c3c(c2c1)CCN1C(=O)C(CC(=O)NC(C)(C)C)C[C@H](C(=O)N(C(C)C)C(C)C)[C@@]31C (some centres undefined)	/	.	.	.	/	/	/	/
O=C(Nc1cccc(-c2csc(Nc3cccc(C(F)(F)F)c3)n2)c1)c1cc([N+](=O)[O-])cc(C(F)(F)F)c1	.	.	64	.	.	.	.	/
COc1ccc(C(=O)O/N=C(\N)c2ccc(OC)c(OC)c2)cc1	.	.	86	.	.	.	.	/
C=CCN1CC(=O)N2C(c3ccccc3)c3[nH]c4ccccc4c3C[C@H]2C1=O (some centres undefined)	.	.	.	.	.	.	/	/
N#Cc1c(N)nc2c(c1-c1ccc3c(c1)OCO3)CCc1ccccc1-2	.	.	64.5	.	.	.	.	92.2
CN1/C(=C\C(=O)COC(=O)c2ccco2)C(C)(C)c2ccccc21	.	.	.	.	.	.	/	/
CCN1C(=O)C(O)(C2COC(C)(C)CC2=O)c2cc(Br)ccc21 (centres undefined)	.	.	55	.	.	.	52	68
Cn1cccc1C(=O)NC(=O)COC(=O)c1ccc(S(C)(=O)=O)c([N+](=O)[O-])c1	.	.	64	.	.	.	.	40
c1ccc(CNc2ncnc3c2cnn3-c2ccccc2)cc1	.	.	.	.	.	.	/	/
O=C(O)c1cc([N+](=O)[O-])ccc1N1CCCCC1	.	.	.	.	.	/	/	/
CCOC(=O)C1CCN(C(=O)c2cc3c(ccc4ccccc43)o2)CC1	.	.	.	.	.	.	/	/
Cc1c(C(=O)N/N=C/c2ccccc2)[nH]c2ccc(Cl)cc12	.	.	57.5	.	.	.	51.2	59.3
CC1CCCC(NC(=O)CN(C)CC(=O)Nc2cccc(F)c2)C1C (centres undefined)	.	.	.	.	.	.	/	/
CCOc1ccccc1CNC(=O)C1CCCN(c2nnc(C)c3c(C)n(-c4ccccc4)nc23)C1 (centres undefined)	.	.	90	.	.	.	41	.
C/C(=N\NC(=O)c1cc(Br)ccc1O)c1ccccn1	.	.	57	.	.	105	.	50
O=C(CSc1nc(-c2ccc(F)cc2)cc(C(F)(F)F)n1)Nc1ccc2c(c1)OCO2	.	.	60.9	.	.	.	.	75.2
CC(=O)Nc1cccc(-c2cn3ccc(C)cc3n2)c1	.	.	.	.	.	.	/	/
COc1ccc(NC(=O)/C(=C\c2cc(OC)c(OC)cc2[N+](=O)[O-])NC(=O)c2ccccc2)cc1	.	.	51.6	.	.	.	.	/

Screening data: PubChem BioAssay, several laboratories
